We go through 17 compounds from PubChem BioAssay (NCI).

Test systems include T-47D breast; BT-549 breast; MDA-MB-435 melanoma; MCF7 breast; HCT-116 colon; HCC-2998 colon; KM12 colon; SW-620 colon.
Experiment in all cases: NCI-60 one-dose screen, 48 h (100 = growth as untreated, 0 = no growth, -100 = all killed)
Common to all, as to conditions: 10 µM

Structures are written as SMILES. About 83,000 compounds went through this panel and 20% of them were active in at least one assay; those are over-represented in the sample as a whole.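 Method: cells in 96-well plates; compound added at one concentration; 48 h incubation; percent growth measured; values under 10 scored active.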 Values without a mark were called inactive. Activity calls are given as the source filed them.

As for `O=C(CN(C1CCCCC1)C1CCCCC1)Nc1ccc(S(=O)(=O)c2ccc(NC(=O)CN(C3CCCCC3)C3CCCCC3)cc2)cc1`, the growth with T-47D breast is -38.1% (active); with BT-549 breast it was -85.3% (active); with MDA-MB-435 melanoma it was -39.5% (active); with MCF7 breast, -40.7% (active); in the experiment with HCT-116 colon, -86.3% (active); in the experiment on HCC-2998 colon it was -37.4% (active). In the experiment with KM12 colon, the growth was -28.6% (active).

On to `Brc1ccc2c(c1)-c1ccccc1C1=NCCN12`, for which the growth was -0.518% (active) in the experiment on T-47D breast; 11% with BT-549 breast; 1.68% (active) in the experiment on MDA-MB-435 melanoma; -5.53% (active) in the experiment with MCF7 breast; -12.6% (active) with HCT-116 colon; 13.5% in the experiment with HCC-2998 colon. In addition, the growth in the experiment on KM12 colon is 10.9%.

`O=[N+]([O-])c1ccc(NCSc2ccc(Cl)cc2)cc1`: the growth with T-47D breast was 92.8%; with BT-549 breast it was 71.5%; in the experiment on MDA-MB-435 melanoma, 109%; in the experiment with MCF7 breast, 95%; in the experiment on HCT-116 colon it was 86.3%.

In the case of `O=C1/C=C/[C@@H](O)[C@@H]2C[C@@H](O)C[C@H]2/C=C/CCC[C@@H](C(F)(F)F)O1`, the growth in the experiment on T-47D breast was 82.3%; in the experiment on BT-549 breast it was 123%; in the experiment with MDA-MB-435 melanoma, 93.5%; with MCF7 breast, 67.1%; with HCT-116 colon, 109%; in the experiment on HCC-2998 colon, 107%. The growth with KM12 colon was 99.3%.

Consider `Nc1cc(-c2ccc(Cl)cc2)nn1-c1nc2ccccc2nc1Cc1ccccc1`, for which the growth in the experiment on T-47D breast was 85.5%; in the experiment on BT-549 breast, 90.5%; in the experiment on MDA-MB-435 melanoma it was 86.8%; in the experiment with MCF7 breast, 85.3%; with HCT-116 colon, 72.8%; with HCC-2998 colon, 94.8%.

In the case of `S=C(SSC(=S)N(c1ccccc1)c1ccccc1)N(c1ccccc1)c1ccccc1`, the growth was 97.3% in the experiment on T-47D breast; 109% with BT-549 breast; 104% in the experiment on MDA-MB-435 melanoma; 108% in the experiment with SW-620 colon; 100% with HCT-116 colon; 101% with HCC-2998 colon. In addition, the growth in the experiment with KM12 colon was 98.1%.

As to `Cc1cn(-c2cccc(NC(=O)c3ccc(C)c(Nc4nccc(-c5cccnc5)n4)c3)c2)cn1`, the growth in the experiment on T-47D breast was 46%; in the experiment on BT-549 breast, -39.4% (active); in the experiment on MDA-MB-435 melanoma, -27.8% (active); with SW-620 colon, 20.2%; with HCT-116 colon, -87.4% (active); in the experiment with HCC-2998 colon, 41.7%. In addition, in the experiment on KM12 colon, the growth was -94.9% (active).

As for `CC(=O)C1N=NCC1c1ccccc1` (stereo unspecified), the growth was 104% in the experiment on T-47D breast; 105% in the experiment on BT-549 breast; 108% in the experiment with MDA-MB-435 melanoma; 101% in the experiment on SW-620 colon; 100% with HCT-116 colon; 102% in the experiment on HCC-2998 colon. Besides, the growth with KM12 colon is 102%.

Turning to `COc1cc2c3c(n([C@H]4CCOC4)c(=O)c2cc1OC)-c1cc2c(cc1C3=O)OCO2`, the growth is 11.8% in the experiment on T-47D breast; 48.2% in the experiment with BT-549 breast; 59.3% in the experiment with MDA-MB-435 melanoma; 14.2% in the experiment with MCF7 breast; 31% in the experiment on HCT-116 colon; 70.5% in the experiment with HCC-2998 colon. Also, the growth with KM12 colon was 57.1%.

For `c1ccc2c(c1)Cc1ccccc1N2CCN1CCCCC1`, the growth was 90.3% with T-47D breast; 86.3% with BT-549 breast; 106% with MDA-MB-435 melanoma; 89.4% with MCF7 breast; 56.8% in the experiment on HCT-116 colon; 86% in the experiment on HCC-2998 colon. Moreover, the growth with KM12 colon was 95.3%.

Take `COc1cc(/C=C2\CCCC3=C2N=C2SC(C)=CN2C3c2cc(OC)c(OC)c(OC)c2)cc(OC)c1OC` (stereo unspecified): the growth in the experiment on T-47D breast is 33.1%; with BT-549 breast, -14.5% (active); in the experiment with MDA-MB-435 melanoma, 1.99% (active); in the experiment on MCF7 breast, 16%; with HCT-116 colon it was -86.2% (active); in the experiment with HCC-2998 colon, -88% (active). In addition, the growth in the experiment on KM12 colon was -80.4% (active).

For the compound `O=C(CI)OCC(COC(=O)CI)OC(=O)CI`, the growth in the experiment on T-47D breast was 35.4%; in the experiment with BT-549 breast it was 74.6%; in the experiment with MDA-MB-435 melanoma, 91.5%; in the experiment with SW-620 colon, 27.5%; with HCT-116 colon, 56.3%; in the experiment on HCC-2998 colon, 102%. In addition, the growth in the experiment on KM12 colon was 102%.

Take `Clc1nc2ccc(Br)cc2cc1-c1nc2ccccc2[nH]1`: the growth with T-47D breast is 104%; in the experiment with BT-549 breast, 85.9%; in the experiment with MDA-MB-435 melanoma, 102%; in the experiment on SW-620 colon it was 89.7%; with HCT-116 colon it was 77.8%; in the experiment with HCC-2998 colon it was 108%. The growth in the experiment on KM12 colon is 90.7%.

For `NS(=O)(=O)Oc1ccc(NC(=O)C2CCCCCC2)cc1`, the growth was 90.7% with T-47D breast; 104% with BT-549 breast; 106% with MDA-MB-435 melanoma; 106% with SW-620 colon; 105% with HCT-116 colon; 101% with HCC-2998 colon. Moreover, the growth in the experiment on KM12 colon was 101%.

`Cc1cc(Br)nnc1Br`: the growth with T-47D breast is 90.1%; with BT-549 breast, 96.8%; with MDA-MB-435 melanoma it was 114%; in the experiment on SW-620 colon it was 109%; in the experiment on HCT-116 colon it was 106%; with HCC-2998 colon it was 108%. Further, in the experiment with KM12 colon, the growth was 96.6%.

`CCCCN(CCCC)C(=O)[C@H](CC)[C@@H]1CC[C@@H](C)[C@@H]([C@H](C)[C@@H](O)[C@@H](C)C(=O)[C@H](CC)C2O[C@]3(C=CC(=O)[C@]4(CC[C@@](C)([C@H]5CC[C@](O)(CC)[C@H](C)O5)O4)O3)[C@H](C)C[C@@H]2C)O1` (stereo partly specified): the growth was 20.7% in the experiment on T-47D breast; 62.7% with BT-549 breast; 44.6% with MDA-MB-435 melanoma; 25.7% in the experiment on SW-620 colon; 19% in the experiment on HCT-116 colon; 39% in the experiment with HCC-2998 colon. Besides, the growth in the experiment with KM12 colon was 55.6%.

Turning to `O=S(=O)(O)c1cccc(Nc2ccc3ccccc3c2)c1`, the growth in the experiment on T-47D breast is 89.9%; in the experiment with BT-549 breast, 98.4%; in the experiment with MDA-MB-435 melanoma, 106%; with MCF7 breast it was 99.5%; in the experiment with HCT-116 colon, 90.5%; with HCC-2998 colon, 104%. The growth with KM12 colon is 90.6%.
